Only a selection was taken, and hits are over-represented in it overall.
CBX7 AlphaScr: CBX7 chromodomain binding inhibitors, primary screen, biochemical, AlphaScreen | Chromobox protein homolog 7 (Homo sapiens), O95931 | AlphaScreen His6-CBX7 / biotin-H3K27me3 peptide binding; hits give low values | normalised signal (fraction of DMSO) (no concentration beside the values) | 1.1% of 66,000 active | AID 1224903, 2016; in the data active means normalised signal below about 0.5
Target sequence (O95931 whole entry, looked up): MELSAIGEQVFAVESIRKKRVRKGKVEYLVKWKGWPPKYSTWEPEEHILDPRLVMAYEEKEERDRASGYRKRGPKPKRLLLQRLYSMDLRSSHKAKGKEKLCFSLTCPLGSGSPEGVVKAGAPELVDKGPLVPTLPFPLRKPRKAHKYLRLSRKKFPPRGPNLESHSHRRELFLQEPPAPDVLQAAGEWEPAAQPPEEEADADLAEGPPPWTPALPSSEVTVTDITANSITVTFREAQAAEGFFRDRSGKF
* = called active by the depositor.

For Cc1ccc(Cc2c(C)nc3nc(SCC(=O)NC4CCCC(C)C4C)nn3c2C)cc1 (stereo unspecified) the results were CBX7 AlphaScr 1.2.
CC1CCCN(S(=O)(=O)c2ccc(C(=O)Nc3nnc(-c4cccs4)o3)cc2)C1 (stereo unspecified) was read as CBX7 AlphaScr 1.04.
For CCC1=Nc2cc(C(=O)N3CCN(CC)CC3)ccc2Sc2ccc(Cl)cc21 the results were CBX7 AlphaScr 0.832.
Screening COC(=O)c1c[nH]n2c(NC3CCCCC3)c(-c3ccc(OC)cc3)nc12 returned CBX7 AlphaScr 0.317*.
For Cc1ccc(C2C(Oc3ccccc3C)C(=O)N2c2ccc(F)cc2)cc1 (stereo unspecified) the results were CBX7 AlphaScr 1.01.
CCN(Cc1ccccc1)S(=O)(=O)c1ccc(C(=O)Nc2nnc(C3CC3)o2)cc1 was read as CBX7 AlphaScr 0.71.
CCCCN(CCCC)S(=O)(=O)c1ccc(C(=O)Nc2nc(-c3ccccn3)cs2)cc1 was read as CBX7 AlphaScr 0.933.
`CCc1nnc(NC(=O)c2ccc(S(=O)(=O)N3CCCCC3CC)cc2)o1` (stereo unspecified) gave CBX7 AlphaScr 0.59.
Screening COc1ccc(Cl)cc1NC(=O)c1c(NCc2cccs2)sc2c1CCCC2 returned CBX7 AlphaScr 0.817.
Screening FC(F)(F)c1cccc(-n2cc(-c3ccccc3)c3c(NCc4cccnc4)ncnc32)c1 returned CBX7 AlphaScr 0.529.
`Cc1cc(NC(=O)CNC2CCCCC2)c2ccccc2n1` gave CBX7 AlphaScr 1.02.
For COc1ccc(NC(=O)N(C2CCCCCC2)C2CCN(C(C)=O)CC2)c(OC)c1 the results were CBX7 AlphaScr 1.03.
`O=C(Cn1c(-c2ccccc2Cl)nc2ccccc2c1=O)Nc1ccc(F)cc1` gave CBX7 AlphaScr 0.928.
Screening COc1cc(OC)cc(OCC(O)Cn2cnc3cc(C)c(C)cc32)c1 (stereo unspecified) returned CBX7 AlphaScr 0.524.
`COc1ccc(NC(=O)c2c(NCc3cccs3)sc3c2CCCCC3)cc1` gave CBX7 AlphaScr 0.736.
For Cc1cccn2c(Nc3ccccc3)c(-c3ccccn3)nc12 the results were CBX7 AlphaScr 0.874.
`Cc1cccc(C)c1Nc1c(-c2ccccc2F)nc2cccc(C)n12` gave CBX7 AlphaScr 0.869.
`CC1=Nc2ccccc2N(Cc2ccccc2)C(=O)C1` gave CBX7 AlphaScr 1.01.
Screening CCc1nc2ccccc2n1CC(O)COc1ccc(C(C)C)cc1 (stereo unspecified) returned CBX7 AlphaScr 0.985.
`COc1ccc2c(c1)CCc1c(C(=O)NCc3ccccc3)noc1-2` gave CBX7 AlphaScr 1.01.
CCCCN(C)S(=O)(=O)c1ccc(C(=O)Nc2nnc(-c3cccs3)o2)cc1 was read as CBX7 AlphaScr 0.68.
For C=C(C)Cn1c(CNC(=O)c2ccc(F)cc2)nc2ccccc21 the results were CBX7 AlphaScr 0.875.
`N#Cc1nc(COc2ccc(Br)cc2)oc1N1CCCC1` gave CBX7 AlphaScr 0.468*.
For Cc1ccccc1CN1CCN(CC(=O)NCCC2=CCCCC2)C1=O the results were CBX7 AlphaScr 0.954.
`CC(C)(C)n1cnc2cc(NCc3ccccc3Cl)ccc21` gave CBX7 AlphaScr 0.399*.
COc1cc2c(cc1OC)C(C(=O)Nc1ccc3c(c1)OCCO3)C(c1ccccc1F)N(C)C2=O (stereo unspecified) was read as CBX7 AlphaScr 0.861.
`O=C(Nc1ccc2oc(-c3ccccc3Cl)nc2c1)c1cncc(Br)c1` gave CBX7 AlphaScr 1.01.
For COc1ccc(-c2nnc(NC(=O)c3ccc(S(=O)(=O)N4CCCC(C)C4)cc3)o2)cc1 (stereo unspecified) the results were CBX7 AlphaScr 0.726.
For COc1ccc(-c2nc(-c3ccccc3F)[nH]c2-c2ccc(OC)cc2)cc1 the results were CBX7 AlphaScr 0.466*.
COc1cccc(C2CC(=O)Nc3cc(OC)cc(OC)c32)c1 (stereo unspecified) was read as CBX7 AlphaScr 1.25.
`CCN(Cc1ccccc1)S(=O)(=O)c1ccc(C(=O)Nc2nnc(-c3cccs3)o2)cc1` gave CBX7 AlphaScr 0.955.
NS(=O)(=O)c1ccc(CCNC(=O)CCCCn2c(=O)[nH]c3ccccc3c2=O)cc1 was read as CBX7 AlphaScr 0.984.
CC1CCN(c2oc(-c3ccccc3)nc2C#N)CC1 was read as CBX7 AlphaScr 0.412*.
For CC(=O)N1CCC(N(C(=O)Nc2ccc(Cl)cc2)C2CCCCC2)CC1 the results were CBX7 AlphaScr 0.927.
For c1ccc(-c2csc(N3CCN(Cc4ccc5c(c4)OCO5)CC3)n2)cc1 the results were CBX7 AlphaScr 0.96.
Screening COc1ccc(S(=O)(=O)N2CC=C(C(=O)NCc3ccc(C)cc3)CC2)cc1 returned CBX7 AlphaScr 0.978.
`Cc1ccc(NC2c3ccccc3C(=O)N2c2ccc(Cl)cn2)cc1F` (stereo unspecified) gave CBX7 AlphaScr 1.18.
COCc1nnc(NC(=O)c2ccc(S(=O)(=O)N(C)C3CCCCC3)cc2)o1 was read as CBX7 AlphaScr 0.155*.
`CCCCCCCNC(=O)Cn1nc(-c2ccc(Cl)cc2)ccc1=O` gave CBX7 AlphaScr 1.02.
Screening CC1CCCN(S(=O)(=O)c2ccc(C(=O)Nc3nc(-c4ccccn4)cs3)cc2)C1 (stereo unspecified) returned CBX7 AlphaScr 0.221*.
`Cc1nc(C)c(-c2csc(Nc3ccc(N(C)C)cc3)n2)s1` gave CBX7 AlphaScr 0.0536*.
Screening COc1cccc(-n2nc(C(=O)Nc3ccc(OC)cc3OC)c3ccccc3c2=O)c1 returned CBX7 AlphaScr 1.06.
CCCCNC(=O)c1cc(-c2cccs2)nc2ccc(S(=O)(=O)NCCCC)cc12 was read as CBX7 AlphaScr 1.03.
O=C(Nc1nc(-c2ccncc2)cs1)c1ccc(S(=O)(=O)N2CCCCC2)cc1 was read as CBX7 AlphaScr 1.02.
Screening COc1cc(C(=O)Nc2nc(-c3ccccn3)cs2)cc(OC)c1OC returned CBX7 AlphaScr 0*.
O=C(CNC1CCCCC1)Nc1c2c(nc3c1CCC3)CCCC2 was read as CBX7 AlphaScr 0.344*.
CCOc1ccc(C2NCCc3cc(OC)c(OC)cc32)cc1 (stereo unspecified) was read as CBX7 AlphaScr 0.876.
For Cc1ccccc1NC(=O)c1ccc2c(c1)C(=O)N(c1ccccc1C)C2=O the results were CBX7 AlphaScr 1.06.
Screening COc1ccccc1Nc1nc(-c2ccccc2Cl)nc2ccccc12 returned CBX7 AlphaScr 1.28.
For Cc1cc(C)cc(OCC(=O)Nc2ccc(Cl)c(-c3nc4cc(C)ccc4o3)c2)c1 the results were CBX7 AlphaScr 1.05.
For COc1ccccc1CNC(=O)c1cnc2cc(C)ccn2c1=O the results were CBX7 AlphaScr 1.07.
For CCOc1cc2c(cc1OCC)C(c1ccc(C#N)cc1)NCC2 (stereo unspecified) the results were CBX7 AlphaScr 1.1.
Screening CCN1CCCc2cc(CN(C(=O)Nc3ccc(C)c(C)c3)C3CCCC3)ccc21 returned CBX7 AlphaScr 0.438*.
`COc1nc(OC)nc(-n2cnc(NC(=O)Nc3ccc(Cl)cc3)n2)n1` gave CBX7 AlphaScr 0.245*.
Screening O=C(O)c1ccccc1OCC(O)Cn1cnc2ccccc21 (stereo unspecified) returned CBX7 AlphaScr 0.999.
Screening COc1ccc(CN2CC(C(=O)NC3CCCC3)CC2=O)cc1 (stereo unspecified) returned CBX7 AlphaScr 1.01.
Cc1cccc2nc(-c3ccncc3)c(Nc3ccc4c(c3)OCO4)n12 was read as CBX7 AlphaScr 0.988.
Screening Cc1cccc2oc(-c3ccc(NC(=O)c4ccc(Cl)cc4)cc3)nc12 returned CBX7 AlphaScr 0.802.

Screens from PubChem BioAssay.
